Shown are actives, neighbours in structure and some others; about 5.2% of the full set was active somewhere.
esBAF inh: Bmi1 luciferase reporter increase in mESCs, primary screen, esBAF inhibitor project, mouse ES cells, Bmi1 luciferase knock-in, single point; 2% of 350,000 active; 24 h; 100% = twice the neutral-well signal; reporter increase, % at 12.5 µM; in the data active = activation above about 40%;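 note: 0% = median of the plate's neutral control wells and 100% = double that signal; a rise in the Bmi1 reporter signal indicates esBAF inhibition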
SMARCA2 act: SMARCA2 (BRM) function activators, primary screen, cell-based, luminescence, high throughput; MG213 cells, MMTV-luciferase reporter, dexamethasone, overnight; activation, % at 9.1 µM; 1% of 370,000 active; AID 652017, 2013; in the data active = activation above about 7.8%;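 note: 0% = vehicle wells and 100% = reference activator wells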
NR3A LBD binder: binders of NR3A ligand-binding domain, primary screen, biophysical, differential scanning fluorimetry, uHTS | Glutamate receptor ionotropic, NMDA 3A (GRIN3A) ligand-binding domain | NR3A LBD differential scanning fluorimetry, Tm shift; 0% = protein alone, 100% = glycine-bound protein | Tm shift relative to glycine control, % at 25 µM | 2.5% of 340,000 active | AID 1259313, 2017;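 active = melting temperature shift of at least 10% of the positive control shift, at one fixed dose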
NadD block: inhibitors of S. aureus NadD, primary screen, biochemical, colorimetric, uHTS; purified NadD enzyme, colorimetric absorbance read-out; inhibition, % at 20 µM; Nicotinate-nucleotide adenylyltransferase NadD (Staphylococcus aureus N315); 0.78% of 360,000 active; in the data active = inhibition above about 26%
Vif imaging: HIV Vif self-association inhibitors, primary screen, imaging, HEK293T, single point | HEK293T cells, Vif self-association by quenched fluorescence, 24 h | inhibition, % at 7.49 µM | 0.35% of 340,000 active | AID 602346, 2012; in the data active = inhibition above about 50%, passing the limit was not always enough
SKN-1 inh: suppressors of acrylamide-induced Pgst-4::GFP reporter in worms, primary screen, SKN-1 inhibitor project, whole organism, uHTS, GFP/RFP fluorescence ratio, strain VP596. inhibition, % at 21.8 µM. 0.49% of 360,000 active. C. elegans VP596 Pgst-4::GFP/RFP ratio, 24 h;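 active = interference check ratio from 0.5 to 1.5 plus GFP to RFP signal ratio inhibition reaching or exceeding a fixed threshold, cut at about 30% in these data, passing the limit was not always enough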
SMARCA2 act conf: SMARCA2 (BRM) function activators, confirmation, cell-based, luminescence, triplicate; AID 652260, 2013; activation, % at 9.1 µM; shares compounds with SMARCA2 act; 30% of 3,500 active; MG213 cells, MMTV-luciferase with dexamethasone, overnight; MG213 cells expressing E1A, Rb sequestered; DMSO wells 0%, reference activator 100%;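 active = activation above its plate's cutoff, the mean activation of tested wells plus 3 SD, cut at about 7.9% in these data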
GAL4-VP16 Luc: GAL4-VP16 luciferase reporter activation, counter-screen for SMARCA2 (BRM) activator project, cell-based, pG5luc, luminescence, high throughput; AID 686939, 2013; activation, % at 9.1 µM; shares compounds with SMARCA2 act; HEK293 GAL4-VP16 pG5luc reporter; scaled: DMSO wells 0%, SAHA wells 100%; 41% of 3,500 active;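 active = activation above the solvent-only control well mean plus 3 SD, averaged across control plates, cut at about 5.2% in these data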
An asterisk follows results filed as active.

What do the screens show for `CC(=O)c1ccc(OCc2cc(C(=O)N(C)Cc3ncc(C)[nH]3)no2)cc1`?
esBAF inh: 1; SMARCA2 act: -2; NR3A LBD binder: 1; NadD block: -6; Vif imaging: -6; SKN-1 inh: 1

What do the screens show for `O=C(Nc1ccccc1)Nc1ccc2ncoc2c1`?
SMARCA2 act: 13*; NR3A LBD binder: 4; NadD block: -3; Vif imaging: -13; SKN-1 inh: -11; SMARCA2 act conf: 2; GAL4-VP16 Luc: 7.3*

How did Cc1noc(C)c1S(=O)(=O)N(C)C[C@H]1Oc2ccc(NC(=O)Cc3ccccc3)cc2CC(=O)N([C@@H](C)CO)C[C@@H]1C do in these assays?
esBAF inh: -5

What do the screens show for `O=C1CC2(CCCCC2)CC(=O)N1CCc1ccccc1`?
esBAF inh: 28; SMARCA2 act: 8.0*; NR3A LBD binder: 4; NadD block: -3; Vif imaging: -15; SKN-1 inh: 21; SMARCA2 act conf: 2; GAL4-VP16 Luc: 2

What do the screens show for `Cc1ccc(NS(=O)(=O)c2ccc3c(c2)n(C)c(=O)n3C)cc1`?
esBAF inh: -3; NR3A LBD binder: -3; NadD block: 5; Vif imaging: -3; SKN-1 inh: 10

Results for Cc1ccc(NC(=O)C2CCCN(C(=O)c3ccc(Cl)cc3)C2)cc1 (centres undefined) ?
SMARCA2 act: 0; NR3A LBD binder: -1; NadD block: -4; Vif imaging: -3; SKN-1 inh: -3

Results for CC(C)(C)c1ccc(NC(=O)Nc2ccc(OCC(=O)N3CCOCC3)cc2)cc1 ?
SMARCA2 act: 8.2*; NR3A LBD binder: -2; NadD block: -1; Vif imaging: -4; SKN-1 inh: -4; SMARCA2 act conf: 5; GAL4-VP16 Luc: 15*

What do the screens show for `NC(=S)NN=Cc1nccc2c(N)cccc12`?
esBAF inh: -25; SMARCA2 act: 8.3*; NadD block: 7; Vif imaging: 24; SKN-1 inh: 13; SMARCA2 act conf: -1; GAL4-VP16 Luc: -1

Results for COc1ccc(-c2cnc3c(NC=O)cc(-c4cccc(NS(C)(=O)=O)c4)cn23)cc1OC ?
esBAF inh: -62; SMARCA2 act: 36*; NadD block: -7; SKN-1 inh: -3; SMARCA2 act conf: 36*; GAL4-VP16 Luc: 7.8*

What do the screens show for `CCC(C)(C)C1CCC(=NNC(=S)Nc2ccccc2)CC1` (centres undefined)?
esBAF inh: 9; SMARCA2 act: 8.9*; NR3A LBD binder: -2; NadD block: -2; Vif imaging: 3; SKN-1 inh: -11; SMARCA2 act conf: 0; GAL4-VP16 Luc: 1

What do the screens show for `COc1ccc(CCN(C)C(=O)CCc2nnc(-c3ccccc3)o2)cc1OC`?
SMARCA2 act: 11*; NR3A LBD binder: -2; NadD block: 4; Vif imaging: -6; SKN-1 inh: 11; SMARCA2 act conf: 13*; GAL4-VP16 Luc: 7.3*

What do the screens show for `C[C@H]1CN([C@@H](C)CO)C(=O)c2cc(NC(=O)CCCN(C)C)ccc2O[C@H]1CN(C)C(=O)NC1CCCCC1`?
esBAF inh: -3

Results for COc1ccccc1CNC(=O)C[C@H]1CC[C@@H]2[C@H](COC[C@@H](O)CN2C(=O)Nc2ccccc2)O1 ?
esBAF inh: -2

What do the screens show for `C[C@@H]1CN([C@H](C)CO)C(=O)c2cccc(NC(=O)c3ccc(-c4nccs4)cc3)c2O[C@H]1CN(C)CC1CCCCC1`?
esBAF inh: 8

How did O=C(Nc1ccccc1Cl)c1ccn[nH]1 do in these assays?
esBAF inh: 52*; SMARCA2 act: 8.2*; NR3A LBD binder: -2; NadD block: 1; Vif imaging: -8; SKN-1 inh: 6; SMARCA2 act conf: 3; GAL4-VP16 Luc: 2

How did CCC(=O)N1[C@H](CNC(=O)CN2CCOCC2)[C@@H](c2ccccc2)[C@@H]1CO do in these assays?
esBAF inh: 0

How did C/C(=N/OCc1ccc(Br)cc1)c1ccccn1 do in these assays?
esBAF inh: 6; SMARCA2 act: 9.1*; NR3A LBD binder: 4; NadD block: 3; Vif imaging: -8; SKN-1 inh: 54*; SMARCA2 act conf: 7; GAL4-VP16 Luc: 8.7*

What do the screens show for `O=C(C[C@@H]1C=C[C@H](NS(=O)(=O)c2ccccc2)[C@H](CO)O1)NCc1ccncn1`?
esBAF inh: -5

What do the screens show for `Cc1ccc(SCC(=O)NNC(=O)c2ccccc2)cc1C`?
esBAF inh: -7; SMARCA2 act: 9.6*; NR3A LBD binder: -1; NadD block: 2; Vif imaging: -5; SKN-1 inh: 6; SMARCA2 act conf: -4; GAL4-VP16 Luc: -2

What do the screens show for `Cc1ccc(/C=C/C(=O)Nc2nccs2)o1`?
esBAF inh: 60*; SMARCA2 act: 11*; NR3A LBD binder: 7; NadD block: -4; Vif imaging: -8; SKN-1 inh: 9; SMARCA2 act conf: 8.4*; GAL4-VP16 Luc: 10*

How did N/C(=N\OC(=O)CC1CCCCC1)c1cccc(Br)c1 do in these assays?
esBAF inh: 29; SMARCA2 act: 0; NR3A LBD binder: 2; NadD block: -4; Vif imaging: -6; SKN-1 inh: 7

How did Cc1nc2ccc(-c3nc4ccccc4o3)cc2[nH]1 do in these assays?
esBAF inh: -1; SMARCA2 act: 9.0*; NR3A LBD binder: -4; NadD block: -4; Vif imaging: -6; SKN-1 inh: -29; SMARCA2 act conf: 7; GAL4-VP16 Luc: 13*

What do the screens show for `COc1ccc2nc(-c3ccco3)c(-c3ccco3)nc2c1`?
esBAF inh: -40; SMARCA2 act: 11*; NR3A LBD binder: -1; NadD block: 9; Vif imaging: -9; SKN-1 inh: 24; SMARCA2 act conf: -7; GAL4-VP16 Luc: 9.2*

What do the screens show for `Cc1ccc2c3c(cccc13)-c1ccccc1C2=O`?
SMARCA2 act: 6; NR3A LBD binder: -13; NadD block: 1; Vif imaging: -6; SKN-1 inh: 13

How did C[C@H]1CN([C@@H](C)CO)C(=O)c2cccc(NC(=O)c3nc4ccccc4s3)c2O[C@H]1CN(C)Cc1ccc(Oc2ccccc2)cc1 do in these assays?
esBAF inh: -9
